# From PubChem BioAssay AID493056 (National Center for Advancing Translational Sciences (NCATS), 2011)
# The campaign covered roughly 360,000 compounds. About 2,400 (0.67%) were called active. Cut-off read from the data, not from the text of the source: active = enhancement above about 30%; inactive = the rest. This excerpt belongs to a sample that is enriched for actives. Peptide text beside a SMILES is read from it. * marks the point of attachment. OPac = O=C(CO*)c1ccccc1; Bz = O=C(c1ccccc1)*
# Biological target: Thyrotropin-releasing hormone receptor (Homo sapiens) (UniProt P34981)
# Sequence (P34981 whole entry, looked up): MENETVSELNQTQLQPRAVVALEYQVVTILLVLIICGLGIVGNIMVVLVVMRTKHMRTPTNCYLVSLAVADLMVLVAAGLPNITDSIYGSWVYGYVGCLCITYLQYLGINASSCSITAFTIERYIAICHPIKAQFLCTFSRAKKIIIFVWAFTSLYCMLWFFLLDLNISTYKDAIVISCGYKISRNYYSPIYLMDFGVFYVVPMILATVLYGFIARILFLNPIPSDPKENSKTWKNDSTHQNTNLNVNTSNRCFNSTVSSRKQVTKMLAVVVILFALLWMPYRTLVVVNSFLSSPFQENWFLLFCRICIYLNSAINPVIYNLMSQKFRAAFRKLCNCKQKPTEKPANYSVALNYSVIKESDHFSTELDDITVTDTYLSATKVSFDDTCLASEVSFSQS
# Assay: qHTS for Small Molecule Agonists and Allosteric Enhancers of Human TRH Receptor: Primary Screen for Enhancers; note: 0% is about no effect
# Details: TRHR cells, fluo-8 calcium fluorescence, EC20 TRH enhancement; at 2 µM; hits give high values
# Source text: NIH Chemical Genomics Center [NCGC] NIH Molecular Libraries Probe Centers Network [MLPCN] MLPCN Grant: MH089816-01 Assay Submitter (PI): Marvin Gershengorn This project aims to identify small drug-like molecules that activate (agonists) the thyrotropin releasing hormone (TRH) receptor (TRHR) or enhance its TRH-stimulated activity (allosteric enhancers). TRHR, a drug-accessible cell surface receptor expressed in specific brain regions, and its ligand TRH have been implicated in several central nervous system disorders, including depression and anxiety. Small molecule TRHR agonists or allosteric enhancers that are metabolically stable and able to cross the blood-brain barrier might serve as probes to elucidate the roles of brain TRH receptors in animal models, and might be valuable as lead compounds for the development of drugs to treat patients with central nervous system disorders. Upon TRHR-Gq activation in TRHR cells, intracellular calcium is released from stores in the endoplasmic reticulum. […] This primary screen measures compound-induced enhancement of an EC20 stimulation of the receptor by its native ligand.
# For the HTS assay freshly prepared cells are plated at a density of 2000/well in 3 ul of complete DMEM medium containing 10% serum in 1536-well plates and cultured over night at 37 C in a humidified incubator with 5% CO2. The next day, 2 ul of a no wash calcium dye (ABD Bioquest) was added to the cells and plates were incubated at room temperature for 1 hour. For the assay, assay plates were loaded into the FDSS kinetic plate reader. A 10 cycle (1 second/cycle) baseline measurement is taken and then the FDSS online 1536 pintool delivers 23 nl of compound library (as well as TRH controls) to the plate. The plate is measured for kinetically at 1 cycle/sec for 180 seconds and is considered to be the agonist portion of the assay (eg, compounds which activate a positive calcium response during this portion are flagged as potential agonists). Following the 180 second read, 1 ul of either an EC20 (positive modulation assay) is delivered by an onboard pipette head. Measurements are taken kinetically for an additional 180 seconds. TRHR FDSS Screening Protocol 1. Reagent, 3 uL 2000 cells/well 1536 TC treated Black plate in media containing 10% FCS 2. Time, 18 hours, 33.5C 5% CO2 (cells grown at 37C) 3. Reagent, 2 uL ABD fluo-8 Ca dye 4. Time, 30 min-1.5hrs hours, Room temp (6 plates/batch) 5. Detector, EX 480/EM 530C, FDSS 10 cycles baseline (1sec/cycle) 6. Compound, 23 nL of stock solution from library 7. Detector, EX 480/EM 530C, FDSS 230 cycles (1sec/cycle) Agonist mode 8. Compound, 1 ul EC20 of TRH made up in HEPES HBSS, 10 nM final 9. Detector, EX 480/EM 530C, FDSS 100 cycles (1sec/cycle) Potentiator mode
row,SMILES,enhancement
1,Cc1ccc(CCNC(=O)c2ccc3c(c2)N(Cc2cc(C)ccc2C)C(=O)c2ccccc2S3=O)cc1 (configuration not stated),26.1% (inactive)
2,O=C(CNC(=O)c1ccc(Cl)c(C(F)(F)F)c1)OC(C(=O)Nc1cc(C(F)(F)F)ccc1Cl)c1ccccc1 (configuration not stated),-3.64% (inactive)
3,N#Cc1ccccc1Cn1cnc2nc3c(cc2c1=O)CCCC3,2.65% (inactive)
4,COc1ccc(OC)c(NC(=O)CN(Cc2ccc(Cl)cc2)S(C)(=O)=O)c1,-0.638% (inactive)
5,COc1ccc(CCNC(=O)c2cn(C)c3ccc(S(=O)(=O)N(C)C4CCCCC4)cc3c2=O)cc1OC,-14.3% (inactive)
6,Cn1cccc1C1(C(F)(F)F)NCCNC1=O (configuration not stated),50.7% (active)
7,CSc1n[nH]c(=S)n1N,4.42% (inactive)
8,COc1ccc(C(=O)COC(=O)CNC(=O)c2cccs2)cc1Br,2.56% (inactive)
9,COC(=O)c1c(NC(=O)C(C)Oc2ccc(Cl)c(C)c2)sc(C)c1C (configuration not stated),-3.22% (inactive)
10,COc1cccc(C2/C(=C(/O)c3ccncc3)C(=O)C(=O)N2CCCN(C)C)c1 (configuration not stated),5.69% (inactive)
11,COc1ccc(-c2[nH]c3c(c2-c2c(-n4cccc4)n(C)c(=O)n(C)c2=O)c(=O)n(C)c(=O)n3C)cc1,31.9% (active)
12,Cc1cc(OC(C)C(=O)Nc2sc3c(c2C(N)=O)CCCC3)ccc1Cl (configuration not stated),34.9% (active)
13,CCOC(=O)C1=C(O)/C(=C/c2ccc(OCC(=O)Nc3ccc(C)cc3)cc2)N=C1C,-0.756% (inactive)
14,COc1cc(OC)cc(C(=O)NCCc2csc3nc(-c4ccccc4F)nn23)c1,-2.81% (inactive)
15,CCC(C)NC(=O)c1ccc(N2CCC3(CC2)OCCO3)c([N+](=O)[O-])c1 (configuration not stated),-9.06% (inactive)
16,C/C(=N/NC(=O)CN1CCN(S(=O)(=O)c2ccc(Br)cc2)CC1)c1ccncc1,1.09% (inactive)
17,COc1ccccc1Nc1c2c(nc3ccc(NC(=O)/C=C/c4cc(OC)c(OC)c(OC)c4)cc13)CCCC2,0.792% (inactive)
18,O=S(=O)(c1ccc(Br)cc1)c1nc(-c2ccccc2)oc1NCc1cccnc1,31.2% (active)
19,Cc1ccc(C(=O)NC2CCN(C#N)CC2)cc1,-0.515% (inactive)
20,COc1ccc(S(=O)(=O)N/N=C\c2ccc(OC)c(COc3ccc(C)cc3[N+](=O)[O-])c2)cc1,-2.77% (inactive)
21,CCc1ccc(Sc2cc(C(=O)NCCCOC(C)C)c3ccccc3n2)cc1,-9.07% (inactive)
22,O=C(CNC(=O)c1ccccc1)NCC(=O)OCC(=O)c1ccccc1 (Bz-Gly-Gly-OPac),48.2% (active)

row,SMILES,enhancement
1,COc1ccc(/C=C/CN2CCCC(C(=O)c3cc(F)ccc3F)C2)cc1 (configuration not stated),31.8% (active)
2,COc1ccc(Cn2c(C(=O)O)c(CNCc3cccc(OC)c3)c3ccc(C)cc32)cc1,4.01% (inactive)
3,CSc1ncc(C(=O)NCc2ccccc2Cl)c(C(F)(F)F)n1,-4.14% (inactive)
4,CCOc1ccc(C2C(C(=O)Nc3ccc(Cl)cc3)=C(C)Nc3nc(C(F)(F)F)nn32)cc1 (configuration not stated),10.8% (inactive)
5,Cc1ccc(-c2cnc(NCc3ccc(C(C)C)cc3)n2C)cc1,2.38% (inactive)
6,CC1=C(C)CC(C(=O)NC(C)CCc2ccccc2)C(C(=O)O)C1 (configuration not stated),46.8% (active)
7,O=C(NCc1ccccn1)C1CCN(S(=O)(=O)c2ccc(Br)cc2)CC1,-2.72% (inactive)
8,COc1ccc(-c2nc(CN3CCC(C(=O)NCc4ccccc4)CC3)c(C)o2)cc1OC,3.63% (inactive)
9,COc1ccc2c(c1)C=C(C(=O)NCc1cc(Br)ccc1OC)CO2,-3.71% (inactive)
10,CC(C)(C)CN1CCNC(=O)C1CC(=O)NC1Cc2ccccc2C1 (configuration not stated),-4.71% (inactive)
11,C=CCO/N=C/C1=C(O)C(C(=O)OC)C(C)(C)CC1=O (configuration not stated),-2.52% (inactive)
12,Cc1cccc(N2CCN(C(=O)CN(C)S(=O)(=O)c3ccc4c(c3)CCC(=O)N4)CC2)c1C,2.84% (inactive)
13,COC(=O)c1ccc(NC(=O)CCc2c(C)nc3c(c(C)nn3-c3ccc(C)cc3)c2C)cc1,0.187% (inactive)
14,COC1=C/C(=C/c2c(N)n3nc(CC(=O)N4CCOCC4)sc3nc2=O)C=CC1=O,2.92% (inactive)
15,COc1ccccc1C(=O)Nc1c(C(=O)Nc2ccc(C)cc2)oc2ccccc12,1.48% (inactive)
16,CCCOc1ccc(Cc2c(O)nc(SC)[nH]c2=O)cc1C,40.1% (active)
17,Cn1c(C(=O)N2CCC(C(=O)N3CCN(c4ccccc4)CC3)CC2)cc2sccc21,0.218% (inactive)
18,CC(C)(C)c1ccc(C(=O)N2CCC(c3nc(-c4ccc(S(=O)(=O)N5CCCC5)cc4)no3)CC2)cc1,-2.71% (inactive)
19,Cc1cc(C)c2oc(C(=O)Nc3c(C(=O)Nc4ccccc4)oc4ccccc34)cc(=O)c2c1,-1.76% (inactive)
20,CCOc1ccc(C(NC(=O)c2cc(OC)c(OC)c(OC)c2)c2cc(Cl)c3cccnc3c2O)cc1 (configuration not stated),8.01% (inactive)
21,COc1ccc(CCNC(=O)C(=O)NCC(c2ccco2)S(=O)(=O)c2cccs2)cc1OC (configuration not stated),-2.44% (inactive)
22,CCOc1cc(/C=C2\SC(N3CCCC(C)C3)=NC2=O)ccc1O (configuration not stated),-4.09% (inactive)

row,SMILES,enhancement
1,Cn1nnnc1Sc1ncnc2scc(-c3ccccc3[N+](=O)[O-])c12,-1.81% (inactive)
2,Cc1cccc(-c2nc(SCC(=O)Nc3cc(C)on3)c3c(=O)n(C)c(=O)n(C)c3n2)c1,2.9% (inactive)
3,Cc1c(C(=O)Nc2cccc(Cl)c2)oc2ccc(S(=O)(=O)N3CCOCC3)cc12,-6.24% (inactive)
4,NC(N)=Nc1nc(-c2ccccc2)c2cc(Cl)ccc2n1,48.4% (active)
5,O=C(COC(=O)CCCSc1nc2ccccc2[nH]1)Nc1ccc(Oc2ccccc2)cc1,1.7% (inactive)
6,O=C(CSc1nnc(-c2ccccc2F)o1)Nc1cccc(C(F)(F)F)c1,8.13% (inactive)
7,Cc1ccc(O)c(NC(=O)c2cc(-c3ccc(F)cc3)no2)c1,-8.05% (inactive)
8,Cc1ccc(C)c(OCC(=O)Nc2sc3c(c2C#N)CCCC3)c1C,0.637% (inactive)
9,CC(C)(C)n1nc2c(c1NC(=O)c1cc3ccccc3o1)CSC2,1.55% (inactive)
10,Cc1ccc(N2CCN(S(=O)(=O)c3ccc(F)cc3)CC2)c(C)c1,32% (active)
11,O=C(CN1CCN(c2ncccn2)CC1)Nc1ccccc1C(F)(F)F,0.988% (inactive)
12,CCOC(=O)c1cc(NC(=O)c2ccc(F)cc2)c(=O)n2c1oc1ccccc12,-6.78% (inactive)
13,O=C(COC(=O)c1c2c(nc3ccccc13)CCCC2)c1ccc(Br)s1,35% (active)
14,CC(=O)Nc1ccc(S(=O)(=O)N2CCN(S(=O)(=O)c3cccs3)CC2)cc1,-0.8% (inactive)
15,CC(C)(C)c1ccc(OCC(=O)N2CCC(c3nc4ccccc4s3)CC2)cc1,-1.99% (inactive)
16,CCc1nn(CC(=O)N2CCN(c3cccc(C(F)(F)F)c3)CC2)c(=O)c2cc3occc3n12,6.05% (inactive)
17,COc1ccc(C(=O)N2CCC(c3nc4ccccc4o3)CC2)cc1,6.96% (inactive)
18,Cc1cccc(-c2nc(SCc3ccc(Br)cc3)n3[nH]c(=O)cc3n2)c1,4.69% (inactive)
19,O=C(c1ccc(OC2CCN(C/C=C/c3ccc(F)cc3)CC2)cc1)N1CCCCC1,0.691% (inactive)
20,CN(C)c1ccc(C(=O)NCC(=O)OC(C(=O)Nc2cc(C(F)(F)F)ccc2Cl)c2ccccc2)cc1 (configuration not stated),-3.56% (inactive)
21,Cc1nn(Cc2ccccc2)c(C)c1C(=O)N1CCN(CC(=O)Nc2ccccc2Cl)CC1,66.2% (active)
22,O=C(NCCc1ccccc1)C1CC1,-3.66% (inactive)

row,SMILES,enhancement
1,CC1=NCCN1S(=O)(=O)c1cccc([N+](=O)[O-])c1,18.4% (inactive)
2,Clc1ccc2nc(-c3ccccc3)nc(C(Cl)Cl)c2c1,2.39% (inactive)
3,Cc1ccc(Cl)c(OCC(=O)N2CCc3ccccc3C2)c1,61.4% (active)
4,COc1ccccc1C(=O)NCc1nnc(SC(C)C(=O)Nc2nccs2)n1C (configuration not stated),-2.08% (inactive)
5,COc1ccc(-c2csc(-c3c(N)c(C(=O)c4ccc(OC)c(OC)c4)n4ccccc34)n2)cc1,0.214% (inactive)
6,CCCCn1c(N)c(N(CC)C(=O)c2ccc(N(C)S(=O)(=O)c3ccc(C)cc3)cc2)c(=O)[nH]c1=O,37.2% (active)
7,CCC(CC)c1nnc(NC(=O)c2nn(C)c(=O)c3ccccc23)s1,6.49% (inactive)
8,Cc1c(Cl)cccc1NC(=O)c1noc2c1CCCC2,7.16% (inactive)
9,CCOc1ccc(NC(=O)C2CCN(S(=O)(=O)c3cc(-c4noc(C)n4)ccc3C)CC2)cc1,0.0598% (inactive)
10,O=C(Nc1ccc(-c2nc3cc(NC(=O)c4ccccc4Cl)ccc3o2)cc1)c1ccccc1Cl,-6.24% (inactive)
11,CCCn1c2ccccc2c2cnn(CC(=O)N(C)c3ccccc3CC)c(=O)c21,33.2% (active)
12,CCOC(=O)c1nn(-c2cccc(C)c2)cc1C(=O)c1ccccc1,11% (inactive)
13,CC(C)C1Nc2c(C(=O)O)cccc2C(Nc2ccccc2C(=O)O)C1(C)C (configuration not stated),30.3% (active)
14,CCCCOc1ccc(C(=O)Nc2cccc(-c3nc4ccccc4o3)c2C)cc1,36% (active)
15,N#Cc1nc(Nc2cc(F)cc(Cl)c2)nc(NC2CCCC2)n1,-2.09% (inactive)
16,C#CC(C)(CC)NC(=O)Cn1nnc(-c2ccc(OCc3c(F)cccc3Cl)cc2)n1 (configuration not stated),1.56% (inactive)
17,CCc1nnc(NC(=O)CCC(=O)N2CCN(c3cc(C)ccc3C)CC2)s1,10.6% (inactive)
18,O=C(Nc1nnc(C2CC(=O)N(c3ccc(Cl)cc3)C2)s1)c1ccco1 (configuration not stated),-3.65% (inactive)
19,Cc1oc2ccc(O)c(CN3CCOCC3)c2c1C(=O)Nc1cccc(Cl)c1C,-0.894% (inactive)
20,Cc1cccc(-n2c(=O)c3c(c4cc(C)ccc4n3C)n(CC(=O)Nc3ccccc3Cl)c2=O)c1,-2.31% (inactive)
21,Cn1c(C(=O)N2CCCC(C(=O)NCc3ccccc3)C2)cc2sccc21 (configuration not stated),4.18% (inactive)
